Compound activity deposited in PubChem BioAssay by National Center for Advancing Translational Sciences (NCATS).
Only some compounds are listed: those with a hit (about 9.2% of all), similar ones and a draw of the others.
SMN2 splice up: enhancers of SMN2 splice variant expression | HEK293 SMN2-luciferase splicing reporter, luminescence, 30-36 h | Potency, µM (series often up to 46.1 µM), actives largely listed as activators | 2.8% of 210,000 active; further: nearly all actives have a fitted effect of over 55% in size
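qHTS luciferase splicing reporter: luminescence rises when SMN2 exon 7 is included in transfected HEK293 cells. Compound exposure lasted 30-36 h at 37C, with 4.5 mM final sodium butyrate as control, followed by a ONE-Glo read.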
ELG1 repair inh: ELG1-dependent DNA repair inhibition. Potency, µM (series often up to 46.1 µM), usual class: inhibitors. AID 504467. HEK293T ELG1-luciferase reporter, luminescence, 16 h; DNA damage induced by 5-fluorouridine. 2.3% of 330,000 active; further: nearly all actives have a fitted effect of over 55% in size
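Reporter activity after DNA damage by 5-fluorouridine is monitored. Compound-treated cells incubate 16 hr at 37 °C, then ONE-Glo is added for 30 min before luminescence reading.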
ELG1 genotox: induces genotoxicity in HEK293T cells with luciferase-tagged ELG1 | 1.3% of 330,000 active | HEK293T ELG1-luciferase reporter, luminescence, 16 h | Potency, µM (series often up to 46 µM), hits mostly activators; further: nearly all actives have a fitted effect of over 60% in size
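Quantitative HTS format in 1536-well plates. HEK293T ELG1-luciferase reporter cells receive test compound and are incubated 16 hr at 37 °C, 5% CO2; ONE-Glo added, 30 min room temperature, then luminescence read.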
Rab9 prom act: activates the Rab9 promoter; Huh7 Rab9 promoter-luciferase reporter, luminescence, 24 h; Potency, µM (titrated, usually from 9.22 µM), most hits filed as activators; 2.8% of 320,000 active; AID 485297; further: nearly all actives have a fitted effect of over 60% in size
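Huh7 cells stably carrying a Rab9 promoter-luciferase reporter, 1500 cells per well in OP-MEM I with 10% FBS, treated with compound 24 hours at 37C. Luciferase activity read by luminescence after 10 minutes with Amplite reagent.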
FLuc counter: inhibits or activates purified firefly luciferase, miR-21 counter-screen; P08659; purified FLuc, Km substrates, luminescence inhibition; Potency, µM (highest dose often 57.5 µM), hits mostly inhibitors; 6.9% of 360,000 active; AID 588342; further: nearly all actives have a fitted effect of over 55% in size
Target sequence (P08659 whole entry, looked up): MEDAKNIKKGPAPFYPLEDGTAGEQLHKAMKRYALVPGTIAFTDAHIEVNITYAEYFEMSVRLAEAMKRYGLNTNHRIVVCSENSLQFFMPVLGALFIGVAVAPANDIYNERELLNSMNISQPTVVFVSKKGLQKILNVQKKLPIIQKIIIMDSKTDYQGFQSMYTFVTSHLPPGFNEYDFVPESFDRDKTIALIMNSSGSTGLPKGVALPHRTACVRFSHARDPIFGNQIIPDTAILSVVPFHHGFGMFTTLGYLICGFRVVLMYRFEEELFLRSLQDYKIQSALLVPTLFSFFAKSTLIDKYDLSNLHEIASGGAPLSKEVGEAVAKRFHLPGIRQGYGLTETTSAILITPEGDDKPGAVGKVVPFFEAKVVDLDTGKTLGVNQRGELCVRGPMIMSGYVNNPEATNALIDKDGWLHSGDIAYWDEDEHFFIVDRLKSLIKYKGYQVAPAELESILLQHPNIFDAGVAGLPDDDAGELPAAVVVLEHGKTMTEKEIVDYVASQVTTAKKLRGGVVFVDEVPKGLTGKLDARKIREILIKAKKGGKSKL
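Purified P. pyralis luciferase, 10 nM final, with Km-level 10 uM D-luciferin and 10 uM ATP in 50 mM Tris acetate pH 7.5, 10 mM Mg acetate, 0.01% Tween-20, 0.05% BSA; 6-point qHTS titration about 60 µM downward; luminescence read.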
NPC1 promoter act: activators of NPC1 promoter. 2.4% of 320,000 active. Huh7 NPC1 promoter luciferase reporter, 24 h. AID 485313. Potency, µM (titrated, usually from 9.22 µM), hits mostly activators; further: nearly all actives have a fitted effect of over 60% in size
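Compounds in DMSO were transferred onto Huh7 NPC1-luciferase reporter cells pre-incubated 2 h; after 24 h at 37 °C, Amplite reagent was dispensed and luminescence recorded 10 min later.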
A number is an active result; 0 = inactive; ? = inconclusive; - = no result shown; [ ] = another dose, or the depositor's remark. The call rests on the fitted dose curve; in most records, active means well fitted curve in the direction sought with a large enough effect; inconclusive means small, poorly fitted or top-dose-only effect, or another doubt; inactive means no such curve, though single readings can be large; an effect the other way counts as inactive or inconclusive.

SMILES	SMN2 splice up	ELG1 repair inh	ELG1 genotox	Rab9 prom act	FLuc counter	NPC1 promoter act
CCOC(=O)c1ccc(NC(=O)Oc2cc(C)c(Cl)cc2C(C)C)cc1	-	0	0	4.5µM	0	0
Nc1c(N=Nc2ccccc2F)c(=O)[nH]n1-c1ccccc1	0	?	?	?	3.8µM	?
C/C(=N\NC(=O)CNc1cccc(Cl)c1C)C1CC1	0	0	0	0	0	0
COc1ccccc1N1CCN(C(=O)c2cc(=O)c3c(C)cc(C)cc3o2)CC1	-	25.9µM	0	0[1.84 µM]	0	0
O=C1C(Cl)=C(N2CCCCC2)C(=O)C(Cl)=C1c1cnc(N2CCCCC2)s1	0	?	0	0	9.5µM	0
Cc1cc(F)ccc1S(=O)(=O)N1CCCOC1CNC(=O)C(=O)NCCc1c[nH]c2ccccc12 (stereo not given)	0	18µM	0	0	0	0
COc1ccc2c(c1)C1=NN(/C(C)=C/C(C)=O)C(c3ccc(F)cc3)C1CC2 (stereo not given)	0	?	?	0	26.9µM	0
CC(=O)c1cc2c(cc1NC(=O)c1ccc(Cl)cc1)OCCO2	-	?	0	0	0	0
N#Cc1cccc(NCC(=O)Nc2ccc3c(c2)OCCO3)c1	12.6µM	?	2.31µM	0.398µM	6.01µM	0.631µM
O=C(O)c1cccc(NC(=O)c2cn(-c3ccccc3)nc2-c2ccc([N+](=O)[O-])cc2)c1	-	0	0	0	17µM	0
CCOc1ccc(CC(=O)NNC(=O)NC2CCCCC2)cc1	0	0	0	0	0	0
Cc1ccc(NC(=O)c2c(NC(=O)c3ccccc3)sc3c2CCC3)cc1	0	-	-	-	?	-
COc1cc(/C=C/c2nnc3c4ccccc4ncn23)cc(OC)c1OC	-	6.5µM	0	0	?	0
CNC(=S)Nc1ccc(Br)cc1	0	0	0	0	0	0
Cc1ccc(C(=O)OCC(=O)NCc2ccccc2)cc1S(=O)(=O)N1CCCCC1	-	0	0	0	?	0
COc1cc(/C=N/NC(=S)NCCc2ccccc2)cc(OC)c1OC	-	?	0	0	27µM	0
COc1ccc(C(=O)N(C)Cc2ccccn2)cc1OC1CCN(C(C)C)CC1	-	0	0	0	0	0
CC(CCc1ccccc1)NC(=O)c1ccc(C(=O)NC(C)CCc2ccccc2)cc1 (stereo not given)	0	5.2µM	0	0	0	0
Cc1ccc(NC(=O)CN(C)CC(=O)Nc2c(C)cccc2C)c(Br)c1	0	7.3µM	0	0	0	0
CCCC(=O)Nc1nc2ccc(OCC)cc2s1	22.4µM	?	?	2.24µM	10.7µM	2.82µM
O=Nc1ccc(O)c2ncccc12	-	?	?	0	0	0
Cc1onc(-c2c(F)cccc2Cl)c1C(=O)N1CCCCC1	-	0	0	0	0	0
COC(=O)N1CCC2(CCCN(C(=O)Nc3ccc(OC)cc3)C2)CC1	0	-	-	-	-	-
CC(=O)N(C)c1ccc(N=Nc2c(C)[nH]n(C(N)=S)c2=O)cc1	3.2µM	?	?	0.45µM	2.7µM	0.63µM
COc1ccc(CNC(=O)C/C(C)=N/NC(=O)COc2ccc(C)cc2Br)cc1	?	0	0	0	?	0
SMILES	SMN2 splice up	ELG1 repair inh	ELG1 genotox	Rab9 prom act	FLuc counter	NPC1 promoter act
CCOc1ccc(CCNC(=O)c2sc3nc4n(c(=O)c3c2C)CCC4)cc1OCC	-	6.5µM	0	0	0	0
CCN(C(=O)c1cccs1)c1nnc(-c2ccncc2)s1	0	0	?	?	13.5µM	0
NC(=O)[C@@H]1CC2(CC(c3cccc(NC(=O)COc4ccc(Cl)cc4)c3)=NO2)CN1C(=O)c1ccccc1 (stereo not given in full)	-	0	0	0	15µM	0
CCOc1cc(/C=C2\C(=N)N3N=CSC3=NC2=O)ccc1OS(=O)(=O)c1ccccc1	-	0	0	0	0	0
COc1cccc(NC(=O)c2cccc(OC)c2OC)c1	16µM	?	10µM	?	21µM	?
O=C(CN1C(=O)/C(=C/c2ccco2)SC1=S)Nc1ccc(C(=O)O)c(O)c1	-	0	0	0	19µM	0
Cn1/c(=N/N=C/c2ccc([N+](=O)[O-])cc2)sc2ccccc21	0	?	?	0	2.13µM	0
Cc1ccc2c(COC(=O)c3ccccc3Cl)cc(=O)oc2c1	-	?	15µM	0	0.85µM	?
Cc1ccc(C2/C(=C(/O)c3cnn(-c4ccccc4)c3C)C(=O)C(=O)N2CCN2CCOCC2)o1 (stereo not given)	0	?	5.8µM	2.8µM	21µM	3.5µM
COc1ccc(-c2nc(CS(=O)CC(=O)NC(C)CCc3ccccc3)c(C)o2)cc1OC (stereo not given)	-	18.3µM	0	0	0	0
CC(C)c1ccc(CNc2nc(-c3ccco3)nn2S(=O)(=O)c2ccc(F)cc2)cc1	-	-	-	-	0	-
COC(=O)Nc1nc2c(s1)CCCC2	0	?	?	0	0	0
COc1ccc(-c2cc(=O)c3c(O)cc(O)c(-c4cc(-c5cc(=O)c6c(O)cc(O)cc6o5)ccc4OC)c3o2)cc1	0	-	-	-	-	-
Cc1cccc(C(=O)N2CCNC(=O)C2CC(=O)Nc2ccc(F)cc2)c1 (stereo not given)	0	-	-	-	0	-
COc1ccc(NC(=O)c2cn(-c3ccccc3)nc2-c2ccncc2)cc1	0	?	0	0	?	0
O=C1c2ccccc2C(=O)N1CCOc1ccccc1Br	-	?	?	?	24µM	0
CCOc1ccc(-c2csc(NC(=O)c3ccco3)n2)cc1	-	?	?	?	12µM	0
C=Cc1c(C)/c2[n-]/c1=C\c1[n-]c(c(CC)c1C)/C=c1\[n-]c3c(c1C)C(=O)C(C(=O)[O-])C=3c1[n-]c(c(C)c1CCC(=O)[O-])\C=2.[Cu].[Na+].[Na+] (stereo not given)	0	-	-	-	-	-
COc1ccccc1CNc1nc(-c2ccco2)nn1C(=O)c1cc(OC)c(OC)c(OC)c1	-	-	-	-	0	-
Cn1c(C(=O)N2CCC(C(=O)N3CCN(Cc4ccc5c(c4)OCO5)CC3)CC2)cc2sccc21	0	7.3µM	0	0	0	0
COc1ccc(NC(=O)CN(C)C(=O)c2cn(-c3ccccc3)nc2-c2ccc(F)cc2)cc1	-	?	0	0	21µM	0
CC(=O)Nc1ccc(/C=N/NC(=O)c2cc3cc(C)ccc3nc2C)cc1	0	?	?	0	6.01µM	0
O=[N+]([O-])c1ccc(/C=N/NC(=S)Nc2ccccc2F)o1	0	?	0	0	?	0
O=[N+]([O-])CC(=Nc1ccc(F)cc1)N/N=C\c1oc(O)c2ccccc12	-	0	0	0	15.1µM	?
COc1ccc(-c2csc(NC(=O)c3c(OC)cccc3OC)n2)cc1	-	0	0	0	0	0
SMILES	SMN2 splice up	ELG1 repair inh	ELG1 genotox	Rab9 prom act	FLuc counter	NPC1 promoter act
CC(C)(CC(=O)O)Cc1nc(-c2ccc(Cl)cc2)no1	0	?	?	0	26.9µM	0
N=C1C(c2nc3ccccc3s2)=C(O)CN1Cc1ccco1	?	?	9.2µM	?	?	?
Cc1csc(C(C#N)C(=O)c2cc3ccccc3o2)n1 (stereo not given)	11.2µM	?	?	2.82µM	1.35µM	2.82µM
CCc1ccc2occ(CC(=O)Nc3c(C(=O)c4ccccc4)oc4ccccc34)c2c1	0	-	-	-	0	-
O=C(NC(=S)Nc1ccc2c(c1)OCCO2)c1ccco1	-	?	?	1µM	1.69µM	?
O=C(c1ccco1)N1CCN(c2ncnc3c2[nH]c2ccc(Br)cc23)CC1	0	23µM	0	0	?	0
